Data on 38 compounds can be found in PubChem BioAssay (Tox21).

SMILES strings stand for the structures. Inconclusive results are not listed. The source holds several records for some structures; these can differ, active in one and inactive in another. Active and inactive are the calls of the source. The call rests on the fitted dose curve.

For test [1], the target named is Acetylcholinesterase (Homo sapiens) (UniProt P22303). Briefly: Acetylcholinesterase (AChE) small molecule antagonists: colormetric cell-based qHTS assay (AID 1347395). Further: nearly all actives have a fitted effect of over 30% in size. In short, it runs like this: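 SH-SY5Y cells, plated overnight at 37 C, were exposed to compounds for 30 min at 37 C and 5% CO2. Acetylthiocholine plus DTNB was then added, and thiocholine from endogenous AChE was quantified colorimetrically after 90 min at 37 C.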
Sequence of Acetylcholinesterase (Homo sapiens) (P22303 whole entry, looked up): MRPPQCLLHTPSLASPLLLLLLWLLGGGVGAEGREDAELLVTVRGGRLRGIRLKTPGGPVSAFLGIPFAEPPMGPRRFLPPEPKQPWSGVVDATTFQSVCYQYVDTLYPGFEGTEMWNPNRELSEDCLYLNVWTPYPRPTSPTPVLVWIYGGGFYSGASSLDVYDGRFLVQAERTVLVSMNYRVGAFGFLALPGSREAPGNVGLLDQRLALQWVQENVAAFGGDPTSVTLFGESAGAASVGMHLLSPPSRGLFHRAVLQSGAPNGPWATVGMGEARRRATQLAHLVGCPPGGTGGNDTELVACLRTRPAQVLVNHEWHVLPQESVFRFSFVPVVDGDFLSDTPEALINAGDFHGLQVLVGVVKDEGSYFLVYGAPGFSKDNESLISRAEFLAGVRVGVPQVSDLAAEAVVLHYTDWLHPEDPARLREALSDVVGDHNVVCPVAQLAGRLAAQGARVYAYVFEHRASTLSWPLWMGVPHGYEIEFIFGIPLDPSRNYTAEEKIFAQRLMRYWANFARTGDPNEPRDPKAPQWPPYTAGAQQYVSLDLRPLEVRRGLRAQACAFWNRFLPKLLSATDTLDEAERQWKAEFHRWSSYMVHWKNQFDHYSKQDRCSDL

Test [2] has the same target. Description: Acetylcholinesterase (AChE) small molecule antagonists: enzyme-based qHTS assay (AID 1347397). Further: nearly all actives have a fitted effect of over 55% in size. Further: potency means the concentration at half of the fitted maximal effect. As to conditions: Potency: AChE enzyme activity inhibition; outcome: AChE enzyme activity inhibition. The procedure, abridged: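 Compound or DMSO vehicle was pin-transferred onto recombinant human AChE (50 mU/mL as dispensed) and left 30 min at room temperature. Acetylthiocholine with DTNB then started the reaction, read colorimetrically 10 min later.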

For test [3] the target is unchanged. Description: Acetylcholinesterase (AChE) small molecule antagonists: fluorescence cell-based qHTS assay (AID 1347398). Further: nearly all actives have a fitted effect of over 50% in size. Further: potency means the concentration at half of the fitted maximal effect. Particulars: Potency: AChE activity; outcome: AChE activity. In short, it runs like this: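 Using neuroblastoma SH-SY5Y cells as the enzyme source, test chemicals are preincubated 30 min at 37 C; AChE-driven acetylthiocholine cleavage is then quantified by thiocholine-dependent Thiolite Green fluorescence after 40 min at room temperature.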

For test [4] the target is unchanged. Description: Acetylcholinesterase (AChE) small molecule antagonists: enzyme-based qHTS assay with human liver microsomes (AID 1347399). Further: nearly all actives have a fitted effect of over 60% in size. Particulars: Potency: qHTS inhibition; outcome: qHTS inhibition. In short, it runs like this:
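Recombinant human AChE (50 mU/mL in the enzyme mix) and human liver microsomes (0.25 mg/mL final) were preincubated with compound and NADPH (0.25 mg/mL final) for 30 min at 37 C. Acetylthiocholine/DTNB was then added; thiocholine was read colorimetrically after 10 min at room temperature.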

With `O=[N+]([O-])c1ccc(Oc2ccc([N+](=O)[O-])cc2)cc1`, the Potency result in test [1], in test [2], in test [3] and in test [4] was “inactive” throughout.

As for `O=C1Nc2ccccc2C1=O`, the Potency entry in test [1], in test [2], in test [3] and in test [4] was “inactive” throughout.

In the case of `CCCCC[C@H](O)/C=C/[C@H]1[C@H](O)CC(=O)[C@@H]1C/C=C\CCCC(=O)O`, the Potency result in test [1], in test [2], in test [3] and in test [4] was “inactive” each time.

For the compound `c1ccc(CCNc2nc(-c3ccccc3)cs2)cc1`, the Potency entry in test [1], in test [2], in test [3] and in test [4] was “inactive” throughout.

For the compound `CC(C)=CCC/C(C)=C/CC/C(C)=C/C(=O)OCC(=O)[C@@]1(O)CC[C@H]2[C@@H]3CCC4=CC(=O)C=C[C@]4(C)[C@H]3[C@@H](O)C[C@@]21C`, the Potency result in test [1], in test [2], in test [3] and in test [4] was “inactive” in each case.

Turning to `CC(C)(c1ccc(Oc2ccc(N)cc2)cc1)c1ccc(Oc2ccc(N)cc2)cc1`, the Potency entry in test [1], in test [2], in test [3] and in test [4] was “inactive” each time.

On to `C=C(C)C(=O)OCCOc1ccccc1`, for which the Potency result in test [1], in test [2], in test [3] and in test [4] was “inactive” in each case.

`O=C(COCCOCCOCC(=O)Nc1c(I)cc(I)c(C(=O)O)c1I)Nc1c(I)cc(I)c(C(=O)O)c1I`: the Potency result in test [1], in test [2], in test [3] and in test [4] was “inactive” in each case.

Consider `C=CCOC(=O)CCCCCCCC`, for which the Potency entry in test [1], in test [2], in test [3] and in test [4] was “inactive” each time.

Consider `NC(=O)c1ccccc1Cl`, for which the Potency entry in test [1], in test [2], in test [3] and in test [4] was “inactive” in each case.

For the compound `CC[C@H](C)C(=O)O[C@H]1C[C@H](O)C=C2C=C[C@H](C)[C@H](CC[C@@H](O)C[C@@H](O)CC(=O)O)[C@H]21`, the Potency entry in test [1], in test [2], in test [3] and in test [4] was “inactive” each time.

For `CNC(=S)N(C)C`, the Potency result in test [1] and in test [4] was “inactive” throughout. Besides, the Potency is 63.9 µM (active) and inactive in test [2]; 32 µM (active) and inactive in test [3].

On to `O=C(O)CCCc1c[nH]c2ccccc12`, for which the Potency entry in test [1], in test [2], in test [3] and in test [4] was “inactive” in each case.

Consider `CC(C)(N)C#N`, for which the Potency result in test [1], in test [2], in test [3] and in test [4] was “inactive” in each case.

With `C[C@]12CC[C@H]3[C@@H](CCC4=CC(=O)CC[C@@]43C)[C@@H]1CC[C@@H]2C(=O)CO`, the Potency entry in test [1], in test [2], in test [3] and in test [4] was “inactive” each time.

As for `O=[N+]([O-])c1ccc(NCCO)c(OCCO)c1`, the Potency entry in test [1], in test [2], in test [3] and in test [4] was “inactive” each time.

Turning to `CC1CCC2CC1C2(C)C` (configuration not stated), the Potency entry in test [1], in test [2], in test [3] and in test [4] was “inactive” in each case.

In the case of `CC(=O)CC(=O)c1ccccc1`, the Potency result in test [1], in test [2], in test [3] and in test [4] was “inactive” throughout.

In the case of `O=C(O)c1ccc[n+]([O-])c1`, the Potency result in test [1], in test [2], in test [3] and in test [4] was “inactive” each time.

Consider `CCCCCCCCCCCCSC#N`, for which the Potency entry in test [1], in test [2], in test [3] and in test [4] was “inactive” each time.

In the case of `O=c1[nH]cnc2c1ncn2[C@@H]1O[C@H](CO)[C@@H](O)[C@H]1O`, the Potency entry in test [1], in test [2], in test [3] and in test [4] was “inactive” throughout.

With `CC(=O)OCCC1CCCCC1`, the Potency entry in test [1], in test [2], in test [3] and in test [4] was “inactive” throughout.

Consider `O=Cc1ccc(Cl)c(Cl)c1`, for which the Potency entry in test [1], in test [2], in test [3] and in test [4] was “inactive” throughout.

As for `CC(=O)CCc1ccc(OC(C)=O)cc1`, the Potency result in test [1], in test [2], in test [3] and in test [4] was “inactive” throughout.

As to `CCOC(=O)n1ccn(C)c1=S`, the Potency entry in test [1], in test [2], in test [3] and in test [4] was “inactive” in each case.

In the case of `NCCO`, the Potency result in test [1], in test [2], in test [3] and in test [4] was “inactive” throughout.

As for `Nc1ccc(S(=O)(=O)Nc2ccc(Cl)nn2)cc1`, the Potency entry in test [1], in test [2], in test [3] and in test [4] was “inactive” each time.

Consider `COc1cc(C(C)(C)C)c(O)c(C(C)(C)C)c1`, for which the Potency entry in test [1], in test [2], in test [3] and in test [4] was “inactive” throughout.

Regarding `CCCCCC/C=C/CCCCCCCC(=O)O`, the Potency result in test [1], in test [2], in test [3] and in test [4] was “inactive” in each case.

On to `Oc1ccccc1Cc1ccccc1O`, for which the Potency entry in test [1], in test [2], in test [3] and in test [4] was “inactive” each time.

`Oc1ccc2cc(SSc3ccc4cc(O)ccc4c3)ccc2c1`: the Potency result in test [1], in test [2], in test [3] and in test [4] was “inactive” each time.

Regarding `O=S(=O)(O)c1ccc(Cl)cc1`, the Potency entry in test [1], in test [2], in test [3] and in test [4] was “inactive” throughout.

Consider `O=C(O)Cc1cn(-c2ccccc2)nc1-c1ccc(Cl)cc1`, for which the Potency result in test [1], in test [2], in test [3] and in test [4] was “inactive” throughout.

As for `CCOC(=O)NCCC[Si](OCC)(OCC)OCC`, the Potency entry in test [1], in test [2], in test [3] and in test [4] was “inactive” throughout.

On to `CC[C@H](C)[C@@H](C(=O)O)n1sc2ccccc2c1=O`, for which the Potency result in test [1], in test [2], in test [3] and in test [4] was “inactive” throughout.

Turning to `O=C(O)CCCCCCCCC(=O)O`, the Potency entry in test [1], in test [2], in test [3] and in test [4] was “inactive” each time.

Regarding `CC(=O)OC/C=C(\C)CCC=C(C)C`, the Potency entry in test [1], in test [2], in test [3] and in test [4] was “inactive” in each case.

`CC(C)CCCCCCCOC(=O)CCCCC(=O)OCCCCCCCC(C)C`: the Potency result in test [1], in test [2], in test [3] and in test [4] was “inactive” each time.
